Compounds without any hit were thinned out: in the full panel of roughly 83,000, 20% have a hit.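 Single-dose data. Exposure time 48 hours. Values below 10 considered active.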 A number with no mark means an inactive call. Activity calls are given as the source filed them.

In PubChem BioAssay (NCI) one finds growth data, which are given here for 14 compounds.

This assay deals with HL-60(TB) leukemia. The experiment in a line: NCI-60 one-dose screen, 48 h (100 = growth as untreated, 0 = no growth, -100 = all killed). The settings on record: 10 µM unless noted.
In the case of `CCC(CCC(C)C1CCC2C3CC=C4CC(O)CCC4(C)C3CCC12C)C(C)C` (centres undefined) (tested in a mixture with another compound), the growth was 82.5%.
Take `COc1ccc(Cn2cc3c(c2-c2ccc(O)cc2)CCc2cnoc2-3)cc1`: the growth is 4.87% (active).
On to `C[C@@H](Oc1cc(-c2cnn(C3CCNCC3)c2)cnc1N)c1c(Cl)ccc(F)c1Cl`, for which the growth is -59.4% (active).
In the case of `Nc1nc2ccc(-c3nc4ccc5[nH]ncc5c4c4c3CCC4)cc2s1`, the growth is 30.2%.
For `COc1ccc(C(=O)Nc2ncc(Cc3ccc(Cl)cc3)s2)cc1`, the growth is -11% (active).
For the compound `CCNc1nnc(COc2ccc(CNC(=O)CCCC/C=C/C(C)C)cc2OC)o1`, the growth is 98.4%.
`Oc1nc(NCc2ccccc2)sc1/C=C1\C=Nc2ncccc21`: the growth is 36.4%.
`O=C1N(c2ccccc2)C(=S)N[C@]12[C@H](c1ccccc1)C1CCCN1[C@]21C(=O)NC2C=CC(Cl)=C[C@H]21` (some centres undefined): the growth is 81.5%.
As for `CC(C)c1ccccc1NC(=O)N1CCC(C(C)C)CC1`, the growth is 105%.
Regarding `COc1cc(-c2nc(SCCC(C)C)nc(Nc3ccc(S(N)(=O)=O)cc3)c2C#N)cc(OC)c1OC`, the growth is -18.9% (active).
Take `COc1cc(/C=N/NC(=O)c2ccccc2Nc2ccnc(C(F)(F)F)c2)ccc1O`: the growth was 14%.
As to `CC#Cc1nc(Nc2cc(C)[nH]n2)c2ccccc2n1`, the growth was 4.13% [100 µM] (active).
For the compound `CN1CCN(Cc2ccc(NC(=O)c3ccc(C#Cc4c(N)ncc5ccc(F)cc45)cc3)cc2C(F)(F)F)CC1`, the growth was -10.7% (active).
For the compound `COc1ccc(CN2C(=O)/C(=C\C(=O)c3ccc(OCCN4CCCC4)cc3)c3ccccc32)cc1`, the growth is 4.86% (active).
